Assay outcomes as filed in PubChem BioAssay.
The list is a sample of the results.
aSyn UTR act = Activators working through SNCA 5'UTR binding (MLPCN). 300,000 compounds, 7.1% hits. alpha-synuclein 5'UTR reporter, activators screen. AID 1814. activity score, % (tested at 7.5 µM), hits read low; in the data active = activity score below about -60%
An asterisk follows results filed as active.

SMILES	aSyn UTR act
Cc1ccc(Nc2ccc(C(=O)O)cc2N)cc1	-107*
Cc1ccccc1Nc1nn2c(=O)c3ccccc3nc2s1	-155*
C#CCOCCOCCOCCNc1nc(N2CCN(C(=O)CCCCCCCCCCNC(=O)[C@H](CO)n3cc(CCCSC)nn3)CC2)nc(N2CCN(C(=O)CCCCCCCCCCNC(=O)[C@H](CCCCN)n3cc(C[C@@H](C)CC)nn3)CC2)n1	110
CCC(C)NC(=O)c1cc(-c2ccc(OC)cc2)on1 (stereo not given)	-118*
C/C(=N\Nc1nc2ccccc2[nH]1)c1ccccn1	87
COc1cc(/C=N/NC(=O)c2cc(-c3cccn3C)n[nH]2)cc(OC)c1OC	-71*
N/C(=N\OC(=O)CSc1ccccc1)c1ccc([N+](=O)[O-])cc1	-121*
Cc1nc(NC(=O)c2ccc3c(c2)OCO3)ccc1Br	-140*
CCCc1c(C(=O)N/N=C/c2ccc(OC)c(OCc3ccccc3)c2)nnn1-c1nonc1N	-95*
CCS(=O)(=O)Nc1ccc(C2=NN(S(C)(=O)=O)C(c3cccs3)C2)cc1 (stereo not given)	-101*
O=C(Nc1ccc(S(=O)(=O)N2CCOCC2)cc1)c1ccc([N+](=O)[O-])o1	-120*
CC(=O)Nc1cccc2c1Cc1ccccc1-2	-159*
COc1cccc(CNc2ccccn2)c1O	-100*
CC1(C)COC(c2coc3ccccc3c2=O)OC1	-97*
COc1ccccc1-c1ccc(SCc2ccccc2F)nn1	-74*
S=c1nc(-c2ccccc2)oc2c1CCCC2	-144*
COCCn1c(C)cc(/C=C2/NC(=O)N(c3cccc(Cl)c3)C2=O)c1C	-133*
Cc1cc(C)c2c(N)c(C(=O)N/N=C/c3cccs3)sc2n1	-140*
COc1ccc(/C=c2/sc3n(c2=O)C(c2ccccc2OC)C2=C(N=3)c3ccccc3CC2)cc1O (stereo not given)	94
O=C(Nc1ccc(OC(F)F)c(Cl)c1)c1ccccn1	-92*
Clc1ccc(CSc2ccc(-c3ccccn3)nn2)cc1	-132*
O=c1c2ccccc2nnn1-c1ccc(Br)cc1	-169*
CC[C@@H](C)[C@H](CNC)NC[C@@H](Cc1cccc2ccccc12)NCCc1cccc(C(F)(F)F)c1	125
CSc1ccc(C2Nc3ccccc3-c3cc(C)nn32)cc1 (stereo not given)	-101*
CC(C)COc1ccc(C(=O)Nc2ccccc2[N+](=O)[O-])cc1	-212*
SMILES	aSyn UTR act
COc1cccc(N(C(=O)c2cccs2)c2nc3ccccc3s2)c1	-154*
COc1cccc(NC(=O)c2ccccc2Br)c1	-106*
Cc1cc(=O)oc2cc(NC(=O)c3ccnn3C)ccc12	-135*
Cc1occc1C(=O)OCC(=O)Nc1ccc(F)cc1	-62*
O=c1oc2ccccc2cc1-c1nc2c(s1)CCCC2	44
Nc1nonc1-n1nnc(C(=O)N/N=C/c2ccc(OCc3ccccc3F)cc2)c1CNc1ccccc1	-75*
Cc1cccnc1NC(=O)Nc1ccccc1	-141*
CC1=NN(c2ccccc2)C(=O)C1N=Nc1cccc(O)c1 (stereo not given)	-138*
Cc1sc2ncnc(SCC(=O)c3cccs3)c2c1C	-73*
COc1ccccc1OCCNC(=O)c1ccc2c(c1)CCC2	-138*
COc1ccc(OC)c(/C=C2\SC(=S)N(Cc3cccnc3)C2=O)c1	-62*
O=C(CN1C(=O)c2ccccc2S1(=O)=O)c1cccc(Br)c1	84
Clc1ccccc1N/N=C/c1ccc2c(c1)OCO2	-176*
COc1ccccc1/C=N/N(C(C)=O)c1nc(-c2ccc(F)cc2)cs1	-121*
Cc1cc(NC(=O)c2sc3ccccc3c2O)no1	-64*
N=C1S/C(=C\c2cn[nH]c2-c2ccc(F)cc2)C(=O)N1c1ccccc1F	-108*
O=[N+]([O-])c1ccc(NCc2ccc(Cl)cc2)nc1	-105*
Cn1nc(OC(=O)Nc2ccccc2)cc1C(F)(F)F	-123*
Cc1ccc(COc2ccc(/C=N/O)cc2)cc1	-131*
COc1ccccc1-c1nnc(SCC(=O)OC(C)C)o1	-83*
C=CCOc1c(Cl)cc(C(=S)N2CCCC2)cc1OCC	-95*
COc1cc(-c2nc3ccc(N4CCN(C)CC4)cc3[nH]2)cc(OC)c1OC	-102*
Cn1cc(Cl)c(C(=O)OCC(=O)Nc2nc(-c3ccc(Br)cc3)cs2)n1	-110*
N#Cc1nc(-c2ccccc2Cl)oc1N1CCCCC1	-69*
Cc1ccc(-c2cc(-c3ccccc3[N+](=O)[O-])[nH]n2)c(O)c1	-343*
SMILES	aSyn UTR act
Cc1cccc(C(=O)Oc2ccc(/C=N/O)cc2)c1	-72*
O=C(COc1ccc(Br)cc1)Nc1ccc(-c2nnc(-c3ccco3)o2)cc1	-80*
Cn1c(CNc2ccc(F)cc2)nc2ccccc21	-123*
CCC(c1nnc(SCc2nc3ccccc3s2)n1Cc1ccccc1)N(C)C (stereo not given)	-101*
FC(F)(F)c1cnc(-c2cnc(-c3ccncc3)nc2)c(Cl)c1	-109*
CCCCc1c(C)c(C#N)c2nc3ccccc3n2c1Cl	109
COc1ccc(-n2ncc3c(NCc4ccco4)ncnc32)cc1	-162*
Cc1cccc(-n2cc(-c3ccccc3)[nH]c2=S)c1	-108*
CCN/N=C(\Cc1nc2ccccc2[nH]1)c1ccccc1	-138*
CCOCCOC(=O)c1[nH]c2c(c1C)C(=O)CC(c1cccs1)C2 (stereo not given)	85
CC(=O)N(C)c1ccc(NC(=O)/C=C/c2ccccc2Cl)cc1	-85*
CC(C)=C1C2C=CC1C(C(=O)Nc1cccc(C)c1)C2C(=O)O (stereo not given)	-62*
O=C(NCCc1c[nH]c2ccccc12)c1ccccc1	-107*
Cc1[nH]c2ccc(C(=O)N3CCCCC3)cc2c1C	-112*
CCCCCCNC(=O)Nc1ccccc1	-88*
CCOC(=O)c1ccc2[nH]c3ccccc3c2c1	-133*
O=C(N/N=C\c1ccco1)Nc1cccc(Cl)c1	-131*
CCOc1ccc(-c2csc(NNC3=NCCCCC3)n2)cc1	-88*
CCOC(=O)CSC1=C(C#N)C(C)C2=C(CCCC2=O)N1 (stereo not given)	-62*
O=C(/C=C/c1cccc([N+](=O)[O-])c1)c1cccs1	-77*
C=CCc1c(C)nc2c(-c3ccccc3)cnn2c1N1CCOCC1	-175*
Cc1nn2c(=O)c(NC(=O)c3ccc(Cl)cc3)cnc2s1	-66*
Cc1ccc(NC(=O)Nc2cnccn2)cc1C	-68*
O=C(NCc1ccc(Cl)cc1Cl)Nc1ccccc1	-91*
O=C(c1ccco1)N1CCn2c1nc1ccccc12	-124*
SMILES	aSyn UTR act
Oc1c(N=Nc2ccccc2)sc2ccccc12	-192*
COc1cc(C(=O)Oc2ccccc2/C=N/NC(=O)c2ccc(C)c(Cl)c2)cc(OC)c1OC	84
Cc1cc(NC(c2cccnc2)c2ccc3cccnc3c2O)no1 (stereo not given)	77
CN(C)CC(C(=O)c1ccccc1)c1ccccc1 (stereo not given)	-171*
CC1(C)Cc2c(c(N3CCOCC3)nc3sc4c(NCc5ccccc5)nnnc4c23)CS1	68
Cc1[nH]n(-c2cccc(Cl)c2)c(=O)c1C=NCc1ccco1	-134*
Cc1c(C(=O)N/N=C/c2c(O)ccc3ccccc23)nnn1-c1nonc1N	63
CS(=O)(=O)c1ccccc1C(=O)Nc1ccc(-c2nc3ccccc3[nH]2)cc1	-156*
CCOCCCNC(=O)C1CCN(Cc2ccc(OCc3ccccc3)c(OC)c2)CC1	-117*
Cc1ccc(OCc2cc(C(=O)N3CCC(c4ccccc4Cl)C3)no2)cc1C (stereo not given)	-165*
COc1cccc2cc(C(=O)NCc3ccco3)c(=Nc3ccc(C(=O)O)cc3)oc12	-90*
Cc1ccc(OC(=O)c2cccc(S(=O)(=O)N3CCCC3)c2)c(-n2nc3ccccc3n2)c1	-162*
COc1cccc(CNc2nc3nc(C)c(Cl)c(C)n3n2)c1	-95*
Cc1nc(-c2ccccc2)sc1C1(C)CC(c2ccccc2F)=NO1 (stereo not given)	-76*
